The panel holds about 79,000 compounds, 15% with a hit somewhere; the sample as a whole holds those more often. Unmarked numbers belong to inactive results. Activity calls are given as the source filed them. Rule as the data show it: active = growth inhibition above about 70%; inactive = the rest.
test: NCI Yeast Anticancer Drug Screen. Data for the rad50 strain (AID 155);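 also: 0% = growth of vehicle-only cultures of the same strain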; details: S. cerevisiae rad50 strain growth inhibition; at 5.0 µM (retest, dose inferred, filed as 0.5); hits give high values
Method in brief: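 Yeast carrying a defined DNA repair defect were exposed to test compounds, and growth was compared with vehicle-treated controls to give percent inhibition.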

| SMILES | growth inhibition |
| --- | --- |
| COc1ccc(CN2CCCN(Cc3ccc(OC)cc3OC)C2c2ccc(N(CCCl)CCCl)cc2)c(OC)c1 | 2% |
| [Cl][Pt+2][Cl].[NH-]c1ccc([N+](=O)[O-])cc1[NH-] | 40% |
| O=C(Oc1ccc(S(=O)(=O)F)cc1F)c1ccccc1Cl | 5% |
| Oc1c(I)cc(I)cc1I | -6% |
| CCCCCCCCCCCCCCCC[N+](C)(C)CCOS(C)(=O)=O | 99% (active) |
| CN(C)CC1(N)C(=O)NC(=O)NC1=O | 3% |
| CC1=C(O)C(=O)C=C2C1=CC=C1[C@@]2(C)CC[C@@]2(C)[C@@H]3C[C@](C)(C(=O)O)CC[C@]3(C)CC[C@]12C | 65% |
| CCC[CH2][Sn]([CH2]CCC)([N]=C=S)[N]=C=S | 85% (active) |
| O=C(C[n+]1ccccc1)C1CCc2ccccc2C1 (stereo not given) | -3% |
| [Cl][Pt][Cl].c1ccc([AsH](CC[AsH](c2ccccc2)c2ccccc2)c2ccccc2)cc1 | 99% (active) |
| COc1cc(/C=C\[N+](=O)[O-])ccc1O | 87% (active) |
| Cc1sc(Cc2ccccc2)nc1-c1ccc(N=Cc2ccc(N(CCCl)CCCl)cc2)cc1 | 20% |
| CC1(C)C2CCC([CH2][Hg][Cl])C1C2 (stereo not given) | 99% (active) |
| CC12C(=O)C=CCC1=CCC1C2CCC2(O)C(=O)OC3(C)C4CC5(C)C(COC16OC23C5C6=O)C(=O)O4 (stereo not given) | 11% |
| O=C(CBr)OCC(Br)CBr (stereo not given) | 98% (active) |
| S=c1[nH]c2ccccc2s1.[Pb] | -11% |
| O=[N+]([O-])c1ccc(C(Br)Br)cc1 | 93% (active) |
| CC(C)(C)[Si](OC(=O)N(CCCl)CCCl)(c1ccccc1)c1ccccc1 | 22% |
| CCCCCCCC[N+]12CN3CN(CN(C3)C1)C2 | -5% |
| CC(C=O)[Se]c1ccccc1 (stereo not given) | -2% |

| SMILES | growth inhibition |
| --- | --- |
| CCOP(=O)(N=Nc1cccnc1)OCC | -2% |
| COc1cc(/C=C/c2ccc(OC)c(O)c2)cc(OC)c1 | 0% |
| ClC1CCCCC1[Se](Cl)(Cl)C1CCCCC1Cl (stereo not given) | 34% |
| C/C(=N/NC(N)=S)c1ccc(Cl)cc1 | 9% |
| O=C(Nc1ccccc1)c1cc([N+](=O)[O-])ccc1O.[Ni] | 51% |
| CC1(C)N=C(N)N=C(N)N1c1ccc(OCCCCNC(=O)Nc2ccc(S(=O)(=O)F)cc2)c(Cl)c1 | -3% |
| Nc1nc(N)c(-c2ccc(Cl)c(Cl)c2)c(COc2ccc(CNC(=O)Nc3cccc(S(=O)(=O)F)c3)cc2Cl)n1 | 2% |
| CC(=O)[O-].CC(=O)[O-].O=C(N/N=C/c1cc(Cl)cc(Cl)c1[OH2+])c1ccncc1.[Co+2] | 6% |
| CC(Br)C(=O)C(CCN(C)C)(c1ccccc1)c1ccc(Br)s1 (stereo not given) | -9% |
| [N-]=[N+]=NC1(N=[N+]=[N-])C(=O)NN=C(c2ccccc2)C1=O (stereo not given) | -12% |
| NC(=O)c1cc([N+](=O)[O-])c(Cl)c([N+](=O)[O-])c1Cl | 34% |
| Nc1nc(N)c(-c2ccc(Cl)c(Cl)c2)c(CCc2ccc(CNC(=O)c3cccc(S(=O)(=O)F)c3)cc2)n1 | -3% |
| CCOC(=O)C(Cl)Cl | -1% |
| C1=C[N-]c2c3c(ccc2=C1)=CC=C[N-]3.C1=C[N-]c2c3c(ccc2=C1)=CC=C[N-]3.F[P-](F)(F)(F)(F)F.[Cu+2] | 56% |
| CCCCCCCCCCC(=O)O.[Pb] | -14% |
| CN(Cc1ccccc1)CC(O)c1cccc(I)c1 (stereo not given) | -3% |
| CCOc1c(Br)cc(N=Cc2ccc(N(CCCl)CCCl)c(OC)c2)cc1Br | 6% |
| COC(=O)C1ON(c2ccccc2)C2c3ccccc3-c3ccccc3C12 (stereo not given) | 31% |
| COc1ccccc1C(Cc1ccc(N2C(N)=NC(N)=NC2(C)C)cc1)C(=O)Nc1ccc(S(=O)(=O)F)cc1 (stereo not given) | 3% |
| O=[N+]([O-])c1cc([N+](=O)[O-])c(Cl)s1 | 98% (active) |

— PubChem BioAssay (NCI)
